Laboratory results reported in PubChem BioAssay (Tox21).
“And” between values parts separate entries of the source, which are not always exact repeats. Equal values may be shown once. Inconclusive results are not listed. The source made the active and inactive calls. Unless noted, the call rests on the fitted dose curve; in most records, active means well fitted curve in the direction sought with a large enough effect in the repeat runs; inconclusive means weak or mixed curves; inactive means no such curve, though single readings can be large; an effect the other way counts as inactive or inconclusive.

How the values were obtained:
[1] = qHTS assay to test for compound auto fluorescence at 535 nm (green) in HepG2 cells (AID 720675)
[2] = qHTS assay to test for compound auto fluorescence at 590 nm (red) in HEK293 cells (AID 720679)
In short: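 Using HEK293 cells at 2,000 per well, the screen added 23 nL of each compound after cell attachment and incubated overnight (37C, 5% CO2). The plate reader then captured red-label fluorescence, Ex/Em 540/590nm.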

[3] = qHTS assay to test for compound auto fluorescence at 535 nm (green) in HEK293 cell free culture (AID 720682)
In short: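 Intrinsic compound fluorescence is measured in culture medium containing 10% FBS, with excitation at 485 nm and detection at 535 nm, referenced to fluorescein.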

[4] = qHTS assay to identify small molecule agonists of the RXR signaling pathway - cell viability counter screen (AID 1159529); further: nearly all actives have a fitted effect of over 50% in size; further: potency means the concentration at half of the fitted maximal effect
In short: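 Tox21 10K compounds were tested for cytotoxicity against GeneBLAzer RXR-alpha HEK 293T cells grown in 2% charcoal-stripped FBS. Exposure lasted 16 hr at 37 C, 5% CO2; viability read by CellTiter-Glo luminescence.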

[5] = qHTS assay to identify small molecule agonists of the hypoxia (HIF-1) signaling pathway - cell viability counter screen (AID 1224844; calls by dose curve; further: nearly all actives have a fitted effect of over 50% in size; further: potency means the concentration at half of the fitted maximal effect)
In short: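 HRE-bla ME-180; 0.5% dFBS; cpd 17 h, 37C, 5% CO2; CellTiter-Glo lum., 30 min RT, post-FRET read, same wells.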

[6] = qHTS RealTime-Glo MT Cell Viability Assay in HEK293 cells - 16 hour (AID 1224872); further: nearly all actives have a fitted effect of over 50% in size; further: potency means the concentration at half of the fitted maximal effect
In short: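 Reads taken at 0, 8, 16, 24, 32 and 40 h from the same wells. HEK293 cells (600/well) carried RealTime-Glo reagents from seeding, with compound added after a 5 h settle at 37 C.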

[7] = A CellTox Green Cytotoxicity Assay to monitor cytotoxicity in HEK293 cells - 24 hour (AID 1224875); further: nearly all actives have a fitted effect of over 45% in size; further: potency means the concentration at half of the fitted maximal effect
In short: (§1)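 Tox21 screen in HEK293: membrane-impermeant cyanine dye fluoresces on binding dead-cell DNA; compound pinned 5 h post-seeding, plates held at 37 C, signal read repeatedly through 40 h.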

[8] = qHTS assay to identify small molecule agonists of the estrogen receptor beta (ER-beta) signaling pathway - cell viability counter screen (AID 1259380); further: nearly all actives have a fitted effect of over 30% in size; further: potency means the concentration at half of the fitted maximal effect
In short: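 Measured: luminescence from CellTiter-Glo after 30 min at room temperature, added to wells already read for the LiveBLAzer FRET reporter (2 hr substrate); ER-beta-UAS-bla HEK293T cells had 16 hr compound treatment at 37C, 5% CO2.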

[9] = qHTS assay to identify small molecule antagonists of the estrogen receptor beta (ER-beta) signaling pathway - cell viability counter screen (AID 1259382); further: nearly all actives have a fitted effect of over 55% in size; further: potency means the concentration at half of the fitted maximal effect
In short: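 Readout: luminescence, CellTiter-Glo, same wells as bla assay. System: ER-beta-UAS-bla GripTite HEK293T, 2% charcoal-stripped FBS. Exposure: compounds plus 1nM 17-beta-estradiol, 16 hr, 37C.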

[10] = target: Thyrotropin receptor (Homo sapiens) (UniProt P16473); assay: qHTS assay to identify small molecule antagonists of the thyroid stimulating hormone receptor (TSHR) signaling pathway (AID 1259385; calls by dose curve; further: nearly all actives have a fitted effect of over 20% in size; further: potency means the concentration at half of the fitted maximal effect)
In short: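 TSHR-HEK293 cells (800/well) plated 18 h, then compounds with Ro20-1724 and TSH at 1.5 ng/mL final, 30 min at room temperature. cAMP quantified by HTRF (cAMP-d2/anti-cAMP-cryptate, 1 h); 15 concentrations in triplicate.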

[11] = target: Thyrotropin-releasing hormone receptor (Homo sapiens) (UniProt P34981); assay: qHTS assay to identify small molecule agonists of the thyrotropin-releasing hormone receptor (TRHR) signaling pathway (AID 1346891; calls by dose curve;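 further: HEK293 cells expressing TRHR with calcium dye readout; series mostly up to about 58 µM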)
In short: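 Kinetic fluorescence (3 min, 1 s intervals) reported intracellular calcium after compound transfer onto TRHR-Hek293 cells pre-loaded with dye for 2 h at 37 °C.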

[12] = Caspase-3/7 induction in CHO-K1 cells by small molecules, qHTS cell viability counter screen (AID 1346979); further: nearly all actives have a fitted effect of over 35% in size; further: potency means the concentration at half of the fitted maximal effect
In short: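 Seeding: 1,500 CHO-K1 cells/well. Rest: 5hr, 37C. Treatment: compounds in DMSO, 16hr. Read: CellTiter-Fluor, 1hr, fluorescence.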

[13] = target: Nuclear receptor subfamily 1 group I member 3 (Homo sapiens) (UniProt Q14994); assay: qHTS assay to identify small molecule agonists of the constitutive androstane receptor (CAR) signaling pathway (AID 1224839); further: nearly all actives have a fitted effect of over 15% in size; further: potency means the concentration at half of the fitted maximal effect
In short: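 Stable hCAR/CYP2B6-2.2kb HepG2 line in DMEM with 10% FBS; compounds (15 concentrations) and 0.75 uM PK11195 final, 24 h at 37 C/5% CO2, then ONE-Glo luminescence after 30 min.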

[14] = qHTS assay to identify small molecule antagonists of the estrogen related receptor signaling pathway with the pleiotropic PPARgamma coactivator (PGC) from Tox21 10K library - cell viability counter screen (AID 1224840; active means well fitted cell-killing curve with a large enough effect in the repeat runs, not every such curve was filed as active; further: nearly all actives have a fitted effect of over 40% in size; further: potency means the concentration at half of the fitted maximal effect)
In short: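 Seeded PGC/ERR cells (2,000/well, 6 h, 37 C/5% CO2) get compound by pin tool; 17.5 h incubation at 37 C; CellTiter-Fluor added, 30 min, fluorescence measured.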

[15] = qHTS RealTime-Glo MT Cell Viability Assay in HepG2 cells - 8 hour (AID 1224873); further: nearly all actives have a fitted effect of over 55% in size; further: potency means the concentration at half of the fitted maximal effect
In short: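 HepG2 cells (600/well) mixed with RealTime-Glo MT reagent, settled 5 h at 37 C/5% CO2 before compound addition. Nonlytic NanoLuc luminescence from viable-cell prosubstrate reduction read repeatedly during 40 h treatment at 37 C.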

[16] = A CellTox Green Cytotoxicity Assay to monitor cytotoxicity in HEK293 cells - 32 hour (AID 1224881); further: nearly all actives have a fitted effect of over 40% in size; further: potency means the concentration at half of the fitted maximal effect
In short: as §1

[17] = qHTS assay to identify small molecule agonists of the androgen receptor (AR) signaling pathway in the presence of an antagonist - cell viability counter screen (AID 1259379); further: nearly all actives have a fitted effect of over 25% in size; further: potency means the concentration at half of the fitted maximal effect
In short: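 MDA-kb2 viability measured by CellTiter-Fluor fluorescence in the same wells as the luciferase signal; nilutamide 3.0uM final; 15-point compound titration; 16 hr at 37C.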

[18] = target: Cytochrome P450 2D6 (Homo sapiens) (UniProt P10635); assay: Cytochrome P450 Family 2 Subfamily D Member 6 (CYP2D6) small molecule antagonists: luciferase reporter qHTS assay (AID 1671196); further: nearly all actives have a fitted effect of over 50% in size; further: potency means the concentration at half of the fitted maximal effect
In short: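 Chemicals tested for interference with CYP2D6 activity; proluciferin substrate, NADPH regeneration, 1 h at room temperature, luminescent detection.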

[19] = qHTS assay to identify small molecule agonists of H2AX - cell viability counter screen (AID 1224847; calls by dose curve; further: nearly all actives have a fitted effect of over 30% in size; further: potency means the concentration at half of the fitted maximal effect)
In short: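 Viability of CHO-K1 (wild type) cells after 3 hr compound exposure was measured by CellTiter-Glo luminescence.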

[20] = qHTS assay to identify small molecule antagonists of the progesterone receptor (PR) signaling pathway - cell viability counter screen (AID 1346798); further: nearly all actives have a fitted effect of over 50% in size; further: potency means the concentration at half of the fitted maximal effect
In short: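 Viability was determined by ATP-based luminescence (CellTiter-Glo) in PR-UAS-bla HEK293T cells cultured in 2% charcoal-stripped serum and incubated 16 hr with compounds under R5020 stimulation.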

Measured: Potency

Thyrotropin-releasing hormone receptor (Homo sapiens), sequence (P34981 whole entry, looked up): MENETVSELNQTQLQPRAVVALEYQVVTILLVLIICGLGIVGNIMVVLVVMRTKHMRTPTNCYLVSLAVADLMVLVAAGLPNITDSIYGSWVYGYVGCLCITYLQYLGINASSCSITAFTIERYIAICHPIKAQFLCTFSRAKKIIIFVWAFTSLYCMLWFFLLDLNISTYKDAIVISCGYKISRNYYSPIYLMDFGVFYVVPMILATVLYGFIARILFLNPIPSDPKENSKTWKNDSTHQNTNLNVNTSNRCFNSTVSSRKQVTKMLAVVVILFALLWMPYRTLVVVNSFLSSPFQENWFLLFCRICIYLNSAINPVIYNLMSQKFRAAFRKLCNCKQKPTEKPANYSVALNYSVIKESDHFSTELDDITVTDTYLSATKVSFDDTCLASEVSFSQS
Cytochrome P450 2D6 (Homo sapiens), sequence (P10635 whole entry, looked up): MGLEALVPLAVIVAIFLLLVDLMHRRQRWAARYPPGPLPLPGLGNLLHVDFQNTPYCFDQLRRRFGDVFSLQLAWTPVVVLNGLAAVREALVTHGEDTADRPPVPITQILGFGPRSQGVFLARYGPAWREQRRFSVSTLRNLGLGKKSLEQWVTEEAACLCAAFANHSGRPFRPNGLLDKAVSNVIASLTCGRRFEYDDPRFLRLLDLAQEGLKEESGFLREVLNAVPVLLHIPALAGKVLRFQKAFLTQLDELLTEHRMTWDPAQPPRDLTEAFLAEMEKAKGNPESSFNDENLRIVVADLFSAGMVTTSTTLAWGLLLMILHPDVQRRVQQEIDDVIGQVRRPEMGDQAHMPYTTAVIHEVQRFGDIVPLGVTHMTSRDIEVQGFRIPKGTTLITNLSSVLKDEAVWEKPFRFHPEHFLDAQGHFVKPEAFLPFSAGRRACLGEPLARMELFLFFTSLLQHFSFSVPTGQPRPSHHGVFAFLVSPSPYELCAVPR
Nuclear receptor subfamily 1 group I member 3 (Homo sapiens), sequence (Q14994 whole entry, looked up): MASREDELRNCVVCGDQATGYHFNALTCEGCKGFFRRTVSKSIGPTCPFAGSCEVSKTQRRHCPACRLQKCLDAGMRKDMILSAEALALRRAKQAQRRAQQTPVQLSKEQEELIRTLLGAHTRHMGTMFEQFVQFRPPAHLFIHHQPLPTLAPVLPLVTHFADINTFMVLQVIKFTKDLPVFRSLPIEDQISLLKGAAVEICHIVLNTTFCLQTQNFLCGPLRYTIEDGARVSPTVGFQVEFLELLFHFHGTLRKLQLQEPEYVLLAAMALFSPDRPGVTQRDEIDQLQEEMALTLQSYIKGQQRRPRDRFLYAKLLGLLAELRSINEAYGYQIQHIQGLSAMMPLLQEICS
Thyrotropin receptor (Homo sapiens), sequence (P16473 whole entry, looked up): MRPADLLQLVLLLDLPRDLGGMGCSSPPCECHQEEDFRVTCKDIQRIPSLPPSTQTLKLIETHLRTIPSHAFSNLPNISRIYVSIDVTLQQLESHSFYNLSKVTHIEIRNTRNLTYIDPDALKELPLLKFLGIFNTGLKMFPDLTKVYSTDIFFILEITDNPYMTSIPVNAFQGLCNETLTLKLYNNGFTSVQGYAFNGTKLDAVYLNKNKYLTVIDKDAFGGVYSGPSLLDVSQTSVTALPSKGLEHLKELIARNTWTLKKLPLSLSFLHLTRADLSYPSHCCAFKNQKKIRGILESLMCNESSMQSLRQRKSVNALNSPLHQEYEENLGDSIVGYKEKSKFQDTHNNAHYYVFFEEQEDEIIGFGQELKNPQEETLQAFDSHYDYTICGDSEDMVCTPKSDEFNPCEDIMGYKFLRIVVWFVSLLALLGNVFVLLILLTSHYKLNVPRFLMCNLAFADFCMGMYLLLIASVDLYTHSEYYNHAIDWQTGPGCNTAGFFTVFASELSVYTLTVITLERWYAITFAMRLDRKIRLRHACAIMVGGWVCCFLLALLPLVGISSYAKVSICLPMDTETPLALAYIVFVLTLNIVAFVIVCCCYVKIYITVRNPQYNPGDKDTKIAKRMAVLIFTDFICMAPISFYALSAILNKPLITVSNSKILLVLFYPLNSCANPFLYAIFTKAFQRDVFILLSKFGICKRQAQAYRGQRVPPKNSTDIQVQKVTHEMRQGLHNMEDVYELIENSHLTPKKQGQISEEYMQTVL

Cc1nnc2n1-c1sc(CCc3ccc(CC(C)C)cc3)cc1C(c1ccccc1Cl)=NC2C (stereo not given)
active: [4] 23.9 µM | [5] 19 µM | [6] 19 µM | [8] 29.8 µM | [9] 33.5 µM | [12] 29.8 µM
inactive: [1] | [2] | [3] | [7] | [10] | [11]

O=C1C(I)=CC(=C(c2cc(I)c(O)c(I)c2)c2ccccc2C(=O)O)C=C1I
active: [8] 9.44 µM
not listed: [5] | [9] | [11] | [12] | [19] | [20]
inactive: all other assays above

CCN(CC)C(=O)Cl
not listed: [1] | [2] | [3]
inactive: all other assays above

C[C@]12CC[C@@H](O)C[C@@H]1CC[C@@H]1[C@@H]2CC[C@]2(C)C(=O)CC[C@@H]12
inactive: [17]
active: [4] 17.4 µM | [5] 21.9 µM | [19] 101 µM | [6] 38.9 µM | [16] 54.9 µM | [8] 27.3 µM | [9] 43.3 µM | [20] 48.6 µM | [12] 61.1 µM

N#Cc1cc([N+](=O)[O-])ccc1N
active: [12] 61.1 µM
not listed: [1] | [2] | [3] | [13] | [14] | [17] | [19]
inactive: all other assays above

CC1COC(Cn2cncn2)(c2ccc(Oc3ccc(Cl)cc3)cc2Cl)O1 (stereo not given)
inactive: [1] | [2] | [3] | [5] | [7] | [16]
active: [19] 101 µM | [6] 21.9 µM | [17] 48.6 µM | [12] 24.3 µM | [18] 39.9 µM

ClC(Cl)=C(c1ccc(Cl)cc1)c1ccccc1Cl
active: [4] 24.5 µM | [13] 21.7 µM
inactive: [14] | [5] | [15] | [17] | [9] | [20] | [11] | [18]

Cc1cc(C(C)(C)c2ccc(O)c(C)c2)ccc1O
inactive: [1] | [2] | [3] | [5] | [15] | [9] | [10] | [11]
active: [13] 29.2 µM | [19] 108 µM | [6] 20.8 µM | [8] 29.2 µM | [12] 41.2 µM | [18] 30.2 µM

O=S(=O)(C(Cl)(Cl)Cl)C(Cl)(Cl)Cl
active: [4] 21.9 µM | [14] 48.6 µM | [5] 12.3 µM | [19] 89.8 µM | [6] 12.3 µM | [15] 38.9 µM | [7] 21.9 µM | [16] 19.5 µM | [17] 61.1 µM | [8] 21.7 µM | [12] 8.63 µM
inactive: [13] | [20]

CCOC(=O)C(O)(c1ccc(Cl)cc1)c1ccc(Cl)cc1
active: [4] 31.2 µM and 43.6 µM | [13] 55 µM and 54.5 µM | [19] 90.7 µM and 56.6 µM | [6] 19.7 µM and 34.7 µM | [16] 44.1 µM | [12] 61.8 µM
not listed: [7] | [8] | [10] | [14] | [18]
inactive: all other assays above

Cc1ccc(N(SC(F)(Cl)Cl)S(=O)(=O)N(C)C)cc1
inactive: [1] | [2] | [3] | [13] | [11]
active: [4] 38.9 µM | [14] 24.3 µM | [5] 17.4 µM | [19] 89.8 µM | [6] 5.49 µM | [15] 21.9 µM | [7] 17.4 µM | [16] 5.49 µM | [17] 27.3 µM | [8] 54.5 µM | [10] 61.1 µM | [12] 4.33 µM

CCc1cccc(CC)c1N
inactive: [13]

Cc1cc(C)c(C(=O)P(=O)(c2ccccc2)c2ccccc2)c(C)c1
active: [4] 49 µM | [13] 15.4 µM | [5] 43.6 µM | [6] 43.6 µM | [8] 61.1 µM | [9] 61.1 µM
inactive: [14] | [7] | [10] | [11]

ClC1=C(Cl)[C@]2(Cl)[C@@H]3[C@@H](Cl)[C@H]4O[C@H]4[C@@H]3C1(Cl)C2(Cl)Cl
active: [4] 49 µM | [19] 113 µM | [6] 54.9 µM | [7] 54.9 µM | [16] 54.9 µM
inactive: [1] | [2] | [3] | [5] | [17] | [20] | [18]

C=CC(=O)OCCCC
inactive: [10]

CC(C)(C)OCC1CO1 (stereo not given)
inactive: [10]

O=C(c1ccc(Cl)cc1)c1ccc(Cl)cc1
inactive: [13]

Clc1ccccc1-c1ccccc1Cl
active: [19] 64.5 µM | [7] 35.2 µM | [16] 31.4 µM
not listed: [4] | [5] | [6] | [8] | [10] | [13] | [20]
inactive: all other assays above
